Anthrax LF inh2: blocks Bacillus anthracis lethal factor protease; P15917; multiplex microsphere protease cleavage assay, LF; inhibition, % at 10 µM; actives 0.12% (n = 360,000); AID 588501; further: plate controls were buffer without enzyme for full effect and enzyme alone for no effect
Target sequence (P15917 whole entry, looked up): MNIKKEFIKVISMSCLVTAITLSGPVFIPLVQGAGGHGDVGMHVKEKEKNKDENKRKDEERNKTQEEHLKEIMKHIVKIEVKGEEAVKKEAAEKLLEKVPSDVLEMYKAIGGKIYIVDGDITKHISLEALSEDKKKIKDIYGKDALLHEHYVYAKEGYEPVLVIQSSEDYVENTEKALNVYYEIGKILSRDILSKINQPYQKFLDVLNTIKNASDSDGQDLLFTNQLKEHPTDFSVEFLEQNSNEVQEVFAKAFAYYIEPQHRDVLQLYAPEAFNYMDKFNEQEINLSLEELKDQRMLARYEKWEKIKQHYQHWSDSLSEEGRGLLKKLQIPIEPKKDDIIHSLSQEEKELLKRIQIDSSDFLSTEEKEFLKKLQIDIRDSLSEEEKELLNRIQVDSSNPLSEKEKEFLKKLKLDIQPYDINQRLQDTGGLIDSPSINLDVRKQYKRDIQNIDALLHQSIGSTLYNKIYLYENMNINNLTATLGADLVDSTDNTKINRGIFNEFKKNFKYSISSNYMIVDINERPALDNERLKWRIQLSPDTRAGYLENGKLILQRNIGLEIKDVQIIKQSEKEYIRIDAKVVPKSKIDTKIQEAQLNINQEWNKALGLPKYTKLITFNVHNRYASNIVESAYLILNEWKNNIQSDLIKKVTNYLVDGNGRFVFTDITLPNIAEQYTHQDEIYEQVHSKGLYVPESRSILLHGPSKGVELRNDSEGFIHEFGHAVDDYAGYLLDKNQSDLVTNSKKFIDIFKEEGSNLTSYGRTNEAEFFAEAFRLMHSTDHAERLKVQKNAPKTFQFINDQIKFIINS
BoNT-F LC inh: blocks Botulinum neurotoxin F light chain protease | Multiplex microsphere protease cleavage assay, flow cytometry | actives 0.22% (n = 360,000) | inhibition, % at 10 µM | AID 588497; in the data active means inhibition above about 35%, passing the limit was not always enough; inconclusive means no clear call, values can overlap the other calls; further: plate controls were buffer without enzyme for full effect and enzyme alone for no effect
BJeLR lethal: BJeLR cell viability loss. BJeLR (HRASV12) viability, CellTiter-Glo ATP luminescence, 48 h. inhibition, % (test concentration not listed). actives 0.17% (n = 300,000). AID 1554; in the data active means inhibition above about 50%; inconclusive means no clear call, values can overlap the other calls
Bead autofluor: counter-screen for toxin protease inhibitors: compound fluorescence. compound autofluorescence counterscreen, microsphere flow cytometry; hits give high values. fluorescence intensity (concentration not given with the values). actives 3.1% (n = 360,000); in the data active means fluorescence intensity above about 16000; inconclusive means no clear call, values can overlap the other calls
BoNT-A LC inh2: inhibitors of Botulinum neurotoxin A light chain protease; actives 0.17% (n = 360,000); AID 588499; multiplex microsphere protease substrate cleavage, flow cytometry; inhibition, % at 10 µM; further: plate controls were buffer without enzyme for full effect and enzyme alone for no effect
BoNT-A LC CP1: blocks botulinum neurotoxin A light chain protease | shares compounds with BoNT-F LC inh | multiplex microsphere protease assay, flow cytometry | inhibition, % at 10 µM | actives 3% (n = 720) | AID 602139; in the data active means inhibition above about 32%
BoNTF LC inh 1: BoNT/F light chain protease inhibition; shares compounds with BoNT-F LC inh; multiplex microsphere protease cleavage assay, flow cytometry; inhibition, % at 10 µM; 720 tested, under 10 active; AID 602140; call rule not given here
Anthrax LF CP1: inhibitors of Bacillus anthracis lethal factor protease | inhibition, % at 10 µM | multiplex microsphere protease cleavage assay, LF | 720 tested, under 10 active | shares compounds with BoNT-F LC inh; call rule not given here
Numbers without * were called inactive; ? = inconclusive; . = no result given. An excerpt weighted towards active compounds, which were near 3.5% of everything screened. Unless noted, no stated cut-off is given here; in the data, active means inhibition above about 30%; inconclusive means no clear call, values can overlap the other calls; inactive means below that.

SMILES	Anthrax LF inh2	BoNT-F LC inh	BJeLR lethal	Bead autofluor	BoNT-A LC inh2	BoNT-A LC CP1	BoNTF LC inh 1	Anthrax LF CP1
NS(=O)(=O)c1ccc(N/C=C\C(=O)c2cccc3ccccc23)cc1	3	-6	5	2414	8	.	.	.
Cc1[nH]c2ccccc2c1/C=N/NC(=O)CNC(=O)c1ccc2c(c1)OCCO2	-8	-5	-4	4367	0	.	.	.
Cc1onc(-c2ccccc2)c1C(=O)N1CCCN2C(=O)c3ccccc3C21 (configuration not stated)	-3	1	-7	5529	0	1	-1	2
CC(C)=CC1C(C(=O)NCCOc2ccccc2)C1(C)C (configuration not stated)	-6	35*	2	3785	1	0	-6	-1
CCC(=O)/C=C1/Sc2ccc(OC)cc2N1CCO	-1	-6	-3	5619	-2	.	.	.
CC[C@@H](NC(=O)[C@H](Cc1ccccc1)NC(=O)CC[C@H]1O[C@@H](n2ccc(=O)[nH]c2=O)[C@H](O)[C@@H]1O)c1ccccc1	2	8	.	5936	1	.	.	.
COc1ccccc1Cn1c(=S)[nH]c2ccc(Br)cc2c1=O	31*	-3	4	3774	2	-1	-4	-1
CCCCN(C(=O)C1=NN(c2ccccc2)C(=O)CC1)c1c(N)n(CC(C)C)c(=O)[nH]c1=O	0	7	.	4222	-1	.	.	.
COc1ccc(C2=NOC(C(=O)NCc3ccccn3)C2)cc1 (configuration not stated)	5	72*	-7	3906	3	-1	-4	-2
COc1ccc(S(=O)(=O)N2CCSC2C)cc1C (configuration not stated)	20	44*	-4	3569	-2	-1	-5	-5
COc1ccc([C@@H](O)[C@@H](N)c2ccccc2)cc1	38*	?	3	3097	0	0	1	1
CCOc1ccc(C(=O)CCC(=O)O)cc1	-1	-2	-3	10329	0	.	.	.
COc1ccc(NC(=O)c2cc(C3CCCCN3S(=O)(=O)c3ccccc3)on2)c(C)c1 (configuration not stated)	-9	-4	.	3559	0	.	.	.
O=C1C(Br)=C(c2ccccc2)C(c2ccccc2)=C1c1ccccc1	-7	-17	.	3986	0	.	.	.
CCCNC(=O)C1(C)CCCN(Cc2ccc(Oc3ccccc3)cc2)C1 (configuration not stated)	-9	-6	.	4188	0	.	.	.
COc1ccc(C(=O)NCCn2ccc3ccccc32)cc1OC	23	12	-3	5089	14	0	0	-2
CCN1C(=O)C(=O)N(CC(=O)Nc2cccc(C(F)(F)F)c2)C1=O	-4	9	.	3854	-1	.	.	.
CC(=O)NCCC(=O)N1CCCC(N2CCN(c3cccc(Cl)c3)CC2)C1 (configuration not stated)	-1	42*	11	3199	1	-1	2	3
COc1ccc(NS(=O)(=O)c2cccc(C(=O)Nc3ccccc3C(=O)O)c2)cc1	3	?	0	4460	-1	-1	-2	4
O=C(Cc1ccc([N+](=O)[O-])cc1)N1CCCc2ccccc21	-2	-2	5	4595	0	.	.	.
COC1=CC(C)C2CC3OC(O)CC4C(C)=C(OC)C(=O)C(C2(C)C1=O)C34C (configuration not stated)	-2	6	.	5242	-1	.	.	.
O=C(O)c1nc(N2CCCCC2)ncc1Cl	-3	-9	8	2505	-1	.	.	.
CC1(C)CC(NCCN2CCN(C3=CC(=C(C#N)C#N)CC(C)(C)C3)CC2)=CC(=C(C#N)C#N)C1	0	-8	5	4513	0	.	.	.
COc1ccc2c(c1)CCCN2S(=O)(=O)c1ccc(Cl)cc1	37*	-8	4	3742	1	0	-11	-3
O=S(=O)(Nc1cc2nc3ccccc3nc2n1Cc1ccccc1)c1ccc(Cl)cc1	9	-11	10	2849	33*	14	-1	4
SMILES	Anthrax LF inh2	BoNT-F LC inh	BJeLR lethal	Bead autofluor	BoNT-A LC inh2	BoNT-A LC CP1	BoNTF LC inh 1	Anthrax LF CP1
c1ccc(-c2cnn3c(-c4ccccc4)c(-c4ccccc4)nc3n2)cc1	21	21	.	5602	37*	26	23	11
O=C(NCc1ccccc1)c1noc2c1CCCC2	5	35*	9	5510	5	0	-6	2
COC(=O)COc1cccc(-n2cnnn2)c1	-3	-1	6	8816	0	.	.	.
Cc1cc2cc(CNC(=O)NC3CCCCC3)ccc2[nH]1	-62	-131	1	2837	37*	6	-48	-14
S=C(Nc1ccc2nc(-c3ccccn3)c(-c3ccccn3)nc2c1)N1CCCCC1	9	8	.	2750	33*	3	-3	0
O=C1CC(Nc2ccccc2)C(=O)N1CCc1ccccc1 (configuration not stated)	-6	9	6	4273	0	.	.	.
Cc1cc(NC(=O)CSc2nnc(-c3ccncc3)n2C)n(-c2ccccc2)n1	70*	?	-3	7628	8	1	3	4
O=C(C1=C[C@H](c2csc3ccccc23)C[C@H](OCc2ccc(CO)cc2)O1)N1CCN(Cc2ccc3c(c2)OCO3)CC1	-5	-6	15	3695	0	.	.	.
Cc1c(O)ccc(C(=O)COc2ccccc2F)c1O	-12	14	0	?	2	.	.	.
CC(=O)NC(c1cccc(F)c1)c1nc(/C=C/c2ccccc2)cs1 (configuration not stated)	1	-6	.	3645	0	.	.	.
CC(C)Oc1cccc(-c2cc(C(=O)NN3CCOCC3)c3ccccc3n2)c1	-4	8	11	5636	0	.	.	.
O=C(NC1CS(=O)(=O)CC1NCc1ccccc1)c1ccccc1 (configuration not stated)	5	72*	16	8686	5	0	-4	0
COc1cccc(C(=O)NCCn2ccc3ccccc32)c1	4	3	9	5004	4	1	-2	3
Nc1c(C(=O)NC2CCCC2)c2nc3ccccc3nc2n1CC1CCCO1 (configuration not stated)	14	7	-5	4737	31*	3	-7	1
CCC(=O)NCc1ccc2[nH]c(C)cc2c1	-4	-21	13	5156	5	-1	-6	2
COC(=O)c1cc(Br)cn1S(=O)(=O)c1ccccc1	-9	0	3	3064	2	.	.	.
CCOC(=O)C(O)(c1ccc(NC(=O)c2ccc(Cl)c(Cl)c2)cc1)C(F)(F)F (configuration not stated)	.	.	5	.	.	.	.	.
CCOC(=O)C(O)(c1ccc(N(CC)S(=O)(=O)c2ccc(C)cc2)cc1)C(F)(F)F (configuration not stated)	-1	70*	16	6229	8	2	-3	-3
Cc1ccc(C)c2nc3sc(C(=O)N4CCCc5ccccc54)c(N)c3cc12	30*	22	-1	14402	28	14	7	5
Cc1cccc(N2CCN(C(=O)C3CC(=O)N(C4CCCC4)C3)CC2)c1C (configuration not stated)	1	-14	3	?	-4	.	.	.
